Compounds with a hit are over-represented: about 1% of the library has one in this group of screens.
RXFP1 antagonist: qHTS Assay for Antagonists of the Relaxin Receptor RXFP1; activity change, negative = inhibition, % at 57.5 µM; 350,000 tested, 0.59% active; Relaxin receptor 1 (Homo sapiens), Q9HBX9; HEK293-RXFP1, relaxin-stimulated cAMP HTRF, 30 min; hits give low values; AID 1259400, 2018;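 active = activity change of -60% or lower, but not beyond a set lower limit; inconclusive = change between -60% and -40%, or beyond the set limit; inactive = change above -40%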
Target sequence (Q9HBX9 whole entry, looked up): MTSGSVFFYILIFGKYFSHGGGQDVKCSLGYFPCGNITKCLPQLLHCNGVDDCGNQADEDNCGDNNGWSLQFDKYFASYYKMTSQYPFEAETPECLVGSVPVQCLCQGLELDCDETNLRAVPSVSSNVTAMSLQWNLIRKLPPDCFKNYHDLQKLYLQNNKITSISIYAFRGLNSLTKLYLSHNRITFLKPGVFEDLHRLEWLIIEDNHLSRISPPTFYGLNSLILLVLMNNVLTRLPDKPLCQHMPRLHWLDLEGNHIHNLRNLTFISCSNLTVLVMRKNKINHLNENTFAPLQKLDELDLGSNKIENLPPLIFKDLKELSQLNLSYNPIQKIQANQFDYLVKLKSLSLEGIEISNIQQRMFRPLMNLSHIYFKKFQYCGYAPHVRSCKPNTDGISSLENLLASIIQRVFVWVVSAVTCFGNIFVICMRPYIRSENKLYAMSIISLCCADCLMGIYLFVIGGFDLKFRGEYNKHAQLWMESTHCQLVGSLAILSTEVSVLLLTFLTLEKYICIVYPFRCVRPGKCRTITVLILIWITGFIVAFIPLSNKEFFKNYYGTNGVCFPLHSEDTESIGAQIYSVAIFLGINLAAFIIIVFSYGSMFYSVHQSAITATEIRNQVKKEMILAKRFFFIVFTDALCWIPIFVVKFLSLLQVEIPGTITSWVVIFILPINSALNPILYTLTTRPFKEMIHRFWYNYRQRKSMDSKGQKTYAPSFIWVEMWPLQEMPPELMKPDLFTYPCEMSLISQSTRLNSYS
PTHR1 agonist: qHTS for PTHR1 Agonists: Primary Screen; 410,000 tested, 0.075% active; AID 743266, 2014; Parathyroid hormone/parathyroid hormone-related peptide receptor (Homo sapiens), Q03431; HEK293 GP2 PTHR1 cells, GloSensor cAMP luminescence, 1 h; Potency, µM (highest dose often 115 µM), hits mostly activators; note: nearly all actives have a fitted effect of over 55% in size
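HEK-293-derived GP2 cells expressing PTHR1 and a GloSensor cAMP reporter, 3,000/well, plated overnight, given luciferin plus IBMX (each 0.5 mM as added) for 1 h at 37 °C, then compound for 1 h at 37 °C. Luminescence was read after 15 min at room temperature.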
RXFP1 agonist: qHTS Assay for Agonists of the Relaxin Receptor RXFP1 | 370,000 tested, 0.3% active | Relaxin receptor 1 (Homo sapiens), Q9HBX9 | HEK293T-RXFP1 cAMP TR-FRET, 30 min; response scale: percent of porcine relaxin response, buffer zero | Potency, µM (titrated, usually from 57.5 µM), hits mostly activators; note: nearly all actives have a fitted effect of over 60% in size
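HEK293T cells stably expressing RXFP1 were pretreated with the PDE4 inhibitor Ro 20174, exposed to compounds for 30 min at 37C, lysed, and cAMP was read by TR-FRET. Data normalized to buffer (basal) and 29 nM porcine relaxin (100%).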
gsp ag: qHTS for Agonist of gsp, the Etiologic Mutation Responsible for Fibrous Dysplasia/McCune-Albright Syndrome: qHTS; AID 624287, 2012; 340,000 tested, 0.13% active; gsp mutant cells, cAMP HTRF, 30 min; Potency, µM (highest dose often 76.9 µM), hits mostly activators; active = well fitted activation curve with a large enough effect; inconclusive = small, poorly fitted or top-dose-only effect, or another doubt; inactive = no such curve, though single readings can be large or run the other way; cell line not stated here;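 note: phosphodiesterase inhibitor Ro 20-1724 added with compounds to block cAMP breakdown; nearly all actives have a fitted effect of over 60% in size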
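Cells stably selected in G418 were plated at 2000/well, grown 16-24 hr, then given compounds in DMSO with the PDE inhibitor […] (300 uM solution added) for 30 min at 37C; cAMP was read by HTRF.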
gsp antag: qHTS for Antagonists of gsp, the Etiologic Mutation Responsible for Fibrous Dysplasia/McCune-Albright Syndrome: qHTS; gsp-mutant cells, cAMP HTRF, 30 min; Potency, µM (doses to about 76.9 µM), usual class: inhibitors; 340,000 tested, 0.4% active; calls by dose curve; cell line not stated here;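 note: intracellular cAMP measured with PDE inhibitor Ro 20-1724 present during compound exposure; nearly all actives have a fitted effect of over 65% in size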
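HTRF cAMP measurement after 30 min RT detection following 30 min, 37C compound treatment alongside […] (added as 300 uM solution) in G418-selected cells seeded at 2000/well and grown 16–24 h.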
Of the large screens only hits and unclear results are named; the others gave an inactive call; ! = not active in a repeat. Unless noted, calls come from the whole dose curve; as a rule, active = well fitted curve in the direction sought with a large enough effect; inconclusive = small, poorly fitted or top-dose-only effect, or another doubt; inactive = no such curve, though single readings can be large; an effect the other way counts as inactive or inconclusive.

CN(C(=S)Nc1ccc(SC(F)F)cc1)C(c1ccccc1)c1ccccc1	gsp antag 6.3µM
Nc1ccn([C@@H]2O[C@H](CO)[C@@H](O)C2(F)F)c(=O)n1	none (no result: PTHR1 agonist, RXFP1 agonist, gsp ag, gsp antag)
Cc1ccc(CNC(=O)c2ccc3c(c2)NC(=O)C(N2CCOCC2)S3)cc1 (centres undefined)	RXFP1 antagonist -62
CCc1nc(Nc2ccc(N3CCN(C(C)=O)CC3)cc2)c2oc3ccccc3c2n1	none
Cc1ccc(C(=O)Nc2nc(=O)n(C)s2)cc1	gsp antag 22µM
Cc1snc(S(=O)(=O)/C(C#N)=N/Nc2cccc(C(F)(F)F)c2)c1C#N	gsp antag 35µM
CCc1ccc(NC(=O)N2CCN(Cc3cc(=O)n4nc(-c5ccccc5OC)sc4n3)CC2)cc1	none (no result: RXFP1 antagonist, gsp ag, gsp antag)
C=CCC(CC=C)(CNC(=O)C(=O)Nc1ccc(C)cc1)c1ccccc1	none (no result: gsp ag, gsp antag)
COc1ccc(CCN2C(=O)CSC2=Nc2ccc(C(C)C)cc2)cc1OC	gsp antag 28µM
O=c1c2ccccc2sn1-c1cc(S(=O)(=O)N2CCOCC2)ccc1N1CCCC1	RXFP1 antagonist -62, gsp ag inconclusive, gsp antag inconclusive
N#Cc1ccc(-c2nc3ccc(Br)cn3c2Cc2ccccc2)cc1	gsp ag 32µM (no result: RXFP1 agonist, gsp antag)
COc1ccc(CCNC(=O)c2ccc3c(c2)N(Cc2ccc(F)cc2)CCS3)c(OC)c1	gsp ag 7.1µM
CCOc1ccc(-c2nonc2NC(=O)c2oc3cc(C)ccc3c2C)cc1	RXFP1 antagonist -65.9 (no result: gsp ag, gsp antag)
COc1ccc(C(=O)NCC(c2ccco2)S(=O)(=O)c2cccs2)cc1 (centres undefined)	none (no result: gsp ag, gsp antag)
Cc1ccc(-c2nnc(N3CCCCC3)c3ccccc23)cc1	gsp antag 35µM
CC(C)n1ncc2c(C(=O)N3CCN(c4ccccc4)CC3)cc(-c3ccccc3)nc21	none
Cc1ccc(-c2noc(-c3ccccc3NC(=O)C3CC(=O)N(c4cccc(C)c4)C3)n2)cc1 (centres undefined)	none (no result: gsp ag, gsp antag)
O=C(NCc1cccnc1)c1cc(C(=O)C2CC2)c[nH]1	gsp antag 11µM
O=C(CCN1C(=O)/C(=C/c2cccs2)SC1=S)Nc1cccc(O)c1	RXFP1 antagonist inconclusive, gsp antag 40µM
CCOC(=O)C1(Cc2cccc(OC)c2)CCN(C/C=C/c2ccccc2)CC1	none
Cc1cc(C)c(S(=O)(=O)NCCc2cc3ccc(C)cc3[nH]c2=O)c(C)c1	none (no result: RXFP1 antagonist, gsp ag, gsp antag)
CN1C(=O)/C(=C\C(=O)c2cccs2)c2ccccc21	RXFP1 antagonist -98
COc1ccc(S(=O)(=O)N2CCC(C(=O)NCCC(=O)NCc3ccccc3OC)CC2)cc1	RXFP1 antagonist inconclusive, gsp antag 32µM
O=C(Nc1ccc(C(=O)Oc2ccccc2)c(O)c1)c1ccccc1	gsp antag inconclusive
O=C1N/C(=N/N=C/c2ccco2)SC1Cc1ccccc1 (centres undefined)	none
O=C(Nc1ccc(C(=O)N2CCN(c3cccc(Cl)c3)CC2)cc1)c1nsc2ccccc12	none (no result: gsp ag, gsp antag)
O=c1oc2cc(O)c(Cl)cc2c2ccccc12	RXFP1 agonist 11.2µM, gsp ag 2.24µM
CCCOc1ccc(C2c3c(-c4ccccc4O)n[nH]c3C(=O)N2CCc2ccccc2)cc1OCC (centres undefined)	none (no result: gsp ag, gsp antag)
COc1ccc(C2C(C#N)=C(N)OC3=C2C(=O)CC(C)(C)C3)cc1OC (centres undefined)	RXFP1 antagonist -76
CCOc1ccc(NC(=O)COC(=O)c2ccc(S(=O)(=O)N3CCOCC3)cc2)cc1	none (no result: RXFP1 agonist)
CC(C)OP(=O)(CP(=O)(OC(C)C)OC(C)C)OC(C)C	none (no result: PTHR1 agonist, RXFP1 agonist, gsp ag, gsp antag)
CCCCOC(=O)CNc1n[nH]c(=S)[nH]c1=O	RXFP1 antagonist -63, RXFP1 agonist inconclusive, gsp ag inconclusive
COc1cc2c(cc1NC(=O)CSc1nccn1C)oc1ccccc12	gsp antag 28µM
CCC(O)(CC)C(=O)N(Nc1ccc(C)cc1)c1ccc(C)cc1	none
CC(C)Cn1c(N)c(C(=O)CSc2ccccc2)c(=O)n(C)c1=O	gsp antag inconclusive
Cc1cc(/C=C2\SC(=S)N(C)C2=O)c(C)n1-c1ccc(O)cc1	gsp antag inconclusive
O=C(c1cnc(N2CCCCC2)c2ccccc12)N1CCN(c2cccc(Cl)c2)CC1	RXFP1 antagonist inconclusive (no result: gsp ag, gsp antag)
O=C(Nc1cc(Cl)ccc1O)c1snnc1-c1ccccc1	gsp antag 22µM
CC(=O)N(c1onc(C)c1C)S(=O)(=O)c1ccc(N)cc1	none (no result: PTHR1 agonist, RXFP1 agonist, gsp ag, gsp antag)
CCCCn1c(SCC(=O)c2ccc(OC)c(OC)c2)nc2cc(S(N)(=O)=O)ccc21	RXFP1 antagonist -75
CC(C)S(=O)(=O)c1nsc2nc(=O)c(/C=C3\C=Nc4ccccc43)c(N)n12	none
CCc1noc(C)c1C(=O)Nc1nc(-c2ccc(F)cc2)c(C)s1	none
CS(=O)(=O)c1ccc(C(=O)OCC(=O)NC23CC4CC(CC(C4)C2)C3)cc1[N+](=O)[O-]	RXFP1 antagonist -64.9
O=[N+]([O-])c1ccc2nc(/C=C/c3ccc(Cl)cc3)[nH]c2c1	gsp antag 35µM
CSc1ccccc1NC(=O)C(=O)c1c[nH]c2ccccc12	RXFP1 antagonist -60
CC(C)COC(=O)CNc1n[nH]c(=S)[nH]c1=O	RXFP1 antagonist inconclusive, gsp ag inconclusive
Cc1ccc(NC(=O)CCc2nnc3n(CC(C)C)c(=O)c4ccccc4n23)cc1C	none (no result: gsp ag, gsp antag)
CCn1c(SCC(=O)Nc2ccc3c(c2)OCO3)nc2c1c(=O)n(C)c(=O)n2C	none
CCCOC(=O)c1c(-c2ccccc2)c(-c2ccccc2)nn(C)c1=O	RXFP1 antagonist -65 (no result: gsp ag, gsp antag)
COc1ccc2nc(Nc3nc(C)c(C(C)=O)s3)sc2c1	RXFP1 antagonist -70
CCc1ccc(C2C(C#N)=C(N)SC(N)=C2C#N)cc1	gsp ag 40µM
COc1cc2c(=O)n(Cc3ccccc3Cl)c(=O)n(CC(=O)Nc3ccccc3)c2cc1OC	none (no result: RXFP1 antagonist, gsp ag, gsp antag)
Cc1ccc(-c2cc(C(=O)NCc3cnn(C)c3C)c3cc(Br)ccc3n2)cc1	RXFP1 agonist 28µM!, gsp ag inconclusive
Cc1[nH]n(-c2ccccc2)c(=O)c1Sc1ccc(Cl)cc1	none
COC(=O)c1c(-c2ccco2)csc1NC(=O)C1CC=CCC1C(=O)O (centres undefined)	gsp ag 32µM
